The nature of experiment [1]: qHTS assay for small molecule agonists of the p53 signaling pathway (AID 651631; calls by dose curve; note: nearly all actives have a fitted effect of over 15% in size). In short, it runs like this: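 We treat p53RE-bla HCT-116 cells with compounds for 16 h at 37 °C, add LiveBLAzer B/G FRET substrate for 2 h at room temperature, and measure fluorescence intensity.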
(qHTS replaces the single test concentration by a dilution series.)

Experiment [2] can be described thus: qHTS assay for small molecules that induce genotoxicity in human embryonic kidney cells expressing luciferase-tagged ATAD5 (AID 651632). Note: nearly all actives have a fitted effect of over 15% in size. Note: potency is the fitted concentration of half-maximal effect. Put shortly: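 HEK293T cells carrying luciferase-tagged ATAD5 were given compound or DMSO vehicle and incubated 16 hr at 37C, 5% CO2. Luciferase activity was read after 30 min at room temperature with Amplite; a rise signals genotoxic stress.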

A short description of experiment [3]: qHTS assay for small molecule agonists of the p53 signaling pathway - cell viability (AID 651633; calls by dose curve;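 note: p53RE-bla HCT reporter cells with a stable beta-lactamase p53 reporter; series mostly up to about 83 µM; nearly all actives have a fitted effect of over 30% in size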). In short, it runs like this:
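Viability counter-read: CellTiter-Glo luminescence (30 min, room temperature) in the same p53RE-bla plates. These plates had been exposed to compounds for 16 h at 37 C.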

A short description of experiment [4]: qHTS assay for small molecules that induce genotoxicity in human embryonic kidney cells expressing luciferase-tagged ATAD5 - cell viability (AID 651634; calls by dose curve; note: nearly all actives have a fitted effect of over 25% in size). Put shortly: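 HEK293T cells carrying luciferase-tagged ATAD5, 2,000 cells/well, exposed to compound for 15.5 hr at 37C. Viability read as live-cell protease activity by CellTiter-Fluor fluorescence after 30 min at 37C.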

Experiment [5] can be described thus: qHTS assay for small molecule disruptors of the mitochondrial membrane potential - cell viability (AID 720634; calls by dose curve; note: nearly all actives have a fitted effect of over 20% in size; note: potency is the fitted concentration of half-maximal effect). In short, it runs like this: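 HepG2 cells, 2,000 per well, attached overnight, then treated 1 hr at 37 C, 5% CO2. Viability read as ATP by CellTiter-Glo luminescence after 30 min at room temperature. Read in the same wells as the m-MPI membrane-potential dye assay.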

A short description of experiment [6]: qHTS assay for small molecule disruptors of the mitochondrial membrane potential (AID 720635). Note: potency is the fitted concentration of half-maximal effect. Put shortly: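 Mitochondrial membrane potential tracked with Mito-MPS dye, red aggregates (ex 540/em 590 nm) against green monomers (ex 490/em 535 nm). Compound treatment 1 hr at 37C, dye 30 min in HepG2.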
Experiment [7] is described as follows: qHTS assay to test for compound auto fluorescence at 590 nm (red) in HepG2 cells (AID 720674). Put shortly: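 1 hr compound incubation on HepG2 cells, 37 C, 5% CO2; plate read ex 540 nm / em 590 nm; intensities reported as Rose Bengal sodium equivalents.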
A short description of experiment [8]: qHTS assay to test for compound auto fluorescence at 460 nm (blue) in HEK293 cells (AID 720678). Put shortly:
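Blue-channel (Ex/Em 405/460 nm) intensity measured in HEK293 cultures after overnight compound exposure at 37C; signal expressed relative to triamterene. Cells plated 2,000 per well in 10% dialyzed FBS medium and allowed 4-5 hr to attach.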

Experiment [9] can be described thus: qHTS assay to test for compound auto fluorescence at 535 nm (green) in HEK293 cells (AID 720680).
Experiment [10] in a line: qHTS assay to test for compound auto fluorescence at 535 nm (green) in HEK293 cell free culture (AID 720682). In short, it runs like this:
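Green-channel intensity (Ex/Em 485/535 nm) was recorded from compound-treated wells containing only DMEM with 10% FBS. Fluorescein provided the equivalency standard.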

The nature of experiment [11]: qHTS assay to test for compound auto fluorescence at 590 nm (red) in HepG2 cell free culture (AID 720684). Put shortly:
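Steps: dispense MEM/10% FBS medium, no cells; pin compound or DMSO vehicle; read red channel, Ex/Em 540/590 nm. Output given as Rose Bengal sodium equivalents.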

The nature of experiment [12]: qHTS assay to test for compound auto fluorescence at 460 nm (blue) in HepG2 cell free culture (AID 720685). In short, it runs like this: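 Compound (23 nL) or DMSO pinned into cell-free MEM with 10% FBS; blue fluorescence read at 405/460 nm excitation/emission, expressed as auto-fluorescence equivalency to triamterene.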
A short description of experiment [13]: qHTS assay to test for compound auto fluorescence at 535 nm (green) in HepG2 cell free culture (AID 720686).
A short description of experiment [14]: qHTS assay to test for compound auto fluorescence at 460 nm (blue) in HepG2 cells (AID 720687). In short, it runs like this:
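Blue-channel autofluorescence (Ex/Em 405/460 nm, triamterene-equivalent) was measured after 1 hr compound exposure at 37 C, 5% CO2. Cells were HepG2, plated overnight at 37 C in MEM plus 10% FBS.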

Experiment [15] concerns the target Glucocorticoid receptor (Homo sapiens) (UniProt P04150). As to the kind of experiment: qHTS assay to identify small molecule agonists of the glucocorticoid receptor (GR) signaling pathway (AID 720691; active = well fitted activation curve with a large enough effect in the signal ratio in the repeat runs, not every such curve was filed as active; the % refers to the signal ratio). Put shortly:
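GR-bla HeLa cells carrying a GRE-driven beta-lactamase reporter, exposed to compounds for 18 h at 37 C. Reporter activation read as fluorescence after 2 h with LiveBLAzer B/G FRET substrate at room temperature.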

Experiment [16] has the same target. The experiment in a line: qHTS assay to identify small molecule antagonists of the glucocorticoid receptor (GR) signaling pathway (AID 720692; active = well fitted inhibition curve with a large enough effect in the signal ratio in the repeat runs, not every such curve was filed as active; the % refers to the signal ratio). In short, it runs like this: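 GR-bla HeLa cells carrying a GRE-driven beta-lactamase reporter received compound after 4 h plating, then dexamethasone (5 nM final). After 18 h at 37C, the FRET substrate was loaded for 2 h at room temperature and fluorescence read.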

A short description of experiment [17]: qHTS assay to test for compound auto fluorescence at 590 nm (red) in HEK293 cells (AID 720679). In short, it runs like this:
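Red-channel autofluorescence (Ex/Em 540/590 nm; Rose Bengal sodium reference) was measured after overnight 37C, 5% CO2 exposure of attached HEK293 cells, 2,000 per well in medium with 10% dialyzed FBS.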

The nature of experiment [18]: qHTS assay to test for compound auto fluorescence at 460 nm (blue) in HEK293 cell free culture (AID 720681). In short, it runs like this:
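Blue fluorescence (Ex 405/Em 460 nm, triamterene-equivalent) was read immediately after pin transfer of compound or DMSO into medium (DMEM, 10% FBS) without cells.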

Experiment [19] in a line: qHTS assay to test for compound auto fluorescence at 590 nm (red) in HEK293 cell free culture (AID 720683). Put shortly: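 Red-channel autofluorescence of compounds in culture medium (DMEM, 10% FBS), no cells, measured at 540/590 nm. Rose Bengal sodium is the reference fluorophore for equivalence.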
Experiment [20] in a line: qHTS assay to test for compound auto fluorescence at 535 nm (green) in HepG2 cells (AID 720675).

A number with no mark means an inactive call. Results filed as inconclusive are left out. Calls of active or inactive are those of the source. Unless noted, calls come from the whole dose curve; as a rule, active = well fitted curve in the direction sought with a large enough effect in the repeat runs; inconclusive = weak or mixed curves; inactive = no such curve, though single readings can be large; an effect the other way counts as inactive or inconclusive.
% is set by controls: 0 for no effect and ±100 for the full control effect.

Sequence of Glucocorticoid receptor (Homo sapiens) (P04150 whole entry, looked up): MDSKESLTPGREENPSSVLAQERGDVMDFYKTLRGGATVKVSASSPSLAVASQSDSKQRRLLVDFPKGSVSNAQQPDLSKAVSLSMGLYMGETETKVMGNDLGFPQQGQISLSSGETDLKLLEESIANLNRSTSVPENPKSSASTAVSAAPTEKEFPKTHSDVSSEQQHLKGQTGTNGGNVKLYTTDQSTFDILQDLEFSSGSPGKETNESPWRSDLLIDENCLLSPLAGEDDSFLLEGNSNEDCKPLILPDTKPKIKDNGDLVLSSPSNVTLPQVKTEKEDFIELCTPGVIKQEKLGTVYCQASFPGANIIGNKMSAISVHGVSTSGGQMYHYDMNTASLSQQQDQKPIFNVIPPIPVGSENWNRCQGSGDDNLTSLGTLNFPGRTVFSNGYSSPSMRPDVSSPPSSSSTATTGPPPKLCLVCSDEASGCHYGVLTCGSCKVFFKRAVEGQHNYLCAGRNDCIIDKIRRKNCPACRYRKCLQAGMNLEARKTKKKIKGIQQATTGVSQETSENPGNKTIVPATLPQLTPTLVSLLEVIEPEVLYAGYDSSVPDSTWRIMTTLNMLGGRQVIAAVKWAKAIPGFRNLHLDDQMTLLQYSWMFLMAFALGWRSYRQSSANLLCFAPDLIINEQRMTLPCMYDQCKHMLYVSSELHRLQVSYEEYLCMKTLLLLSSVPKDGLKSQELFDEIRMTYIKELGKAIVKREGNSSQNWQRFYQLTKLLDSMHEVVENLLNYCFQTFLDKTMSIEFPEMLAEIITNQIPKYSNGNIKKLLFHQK

For the molecule `O=C(CC(=O)c1ccccc1)c1ccccc1`, the Potency result in experiment [1], in experiment [3], in [4], in experiment [8], in [12] and in experiment [14] was “inactive” throughout. For the same molecule, the Potency result in experiment [15] and in [16] was “inactive” in each case. For the same molecule, the Potency is 11.7 µM (active) in experiment [2], 36.9 µM (active) in [5] and 11.7 µM (active) in experiment [6]. The outcome in experiment [7], in experiment [9], in experiment [10], in experiment [11] and in [13] was inactive.

As to `Cc1cc(CC(=O)O)c(C)n1-c1ccc(Cl)cc1`, the Potency entry in experiment [1], in experiment [2], in [3], in experiment [4], in experiment [5] and in experiment [6] was “inactive” each time. The Potency entry in experiment [8], in experiment [18], in experiment [12], in experiment [14] and in experiment [15] was “inactive” in each case. The result in experiment [7], in experiment [17], in [10], in experiment [19], in [11] and in experiment [13] was inactive.

Take `O=C(c1ccccc1)c1ccc2n1CCC2C(=O)O` (centres undefined): the Potency entry in experiment [1], in experiment [2], in experiment [3], in experiment [4], in experiment [5] and in [6] was “inactive” each time. The Potency entry in [8], in experiment [18] and in experiment [12] was “inactive” throughout. The molecule was classed as inactive in experiment [7], in [17], in experiment [9], in experiment [10], in experiment [19] and in experiment [11].

Regarding `Cc1ccc(C)o1`, the Potency entry in experiment [1], in [2], in [3], in [4], in experiment [5] and in experiment [6] was “inactive” in each case. For the same molecule, the Potency entry in [18], in experiment [12], in [15] and in experiment [16] was “inactive” in each case. For the same molecule, the result in experiment [7], in experiment [20], in [17], in experiment [9], in experiment [10] and in experiment [19] was inactive. Moreover, the molecule was classed as inactive in experiment [11] and in [13].

Consider `Nc1nc(N)c(-c2ccccc2)s1`, for which the Potency result in experiment [1], in experiment [2], in experiment [3], in experiment [4], in experiment [5] and in [6] was “inactive” throughout. For the same molecule, the Potency entry in experiment [8], in experiment [18], in [14], in experiment [15] and in experiment [16] was “inactive” throughout. Moreover, the molecule was classed as inactive in experiment [7], in [20], in [9], in experiment [19] and in experiment [11].

Take `Cc1c(Cn2ccnc2)c2ccccc2n1CCC(=O)O`: the Potency entry in [1], in [2], in experiment [3], in experiment [4], in experiment [5] and in experiment [6] was “inactive” throughout. The Potency result in experiment [8], in experiment [12], in [14], in [15] and in experiment [16] was “inactive” throughout. In addition, the call in experiment [7], in experiment [9], in [10], in experiment [11] and in experiment [13] was inactive.

Turning to `CCN(CC)CCc1nc(-c2ccccc2)no1`, the Potency entry in experiment [1], in experiment [2], in experiment [3], in [4], in [5] and in [6] was “inactive” throughout. The Potency entry in experiment [15] and in [16] was “inactive” throughout. The fluorescence, relative to Rose Bengal in experiment [7] was 0.351% [at 18.6 µM]. For the same molecule, the fluorescence, % of fluorescein control in experiment [20] is 0.0159% [at 18.6 µM]; in experiment [13], -0.0688% [at 18.6 µM]. The fluorescence, % of triamterene in experiment [8] was -0.138% [at 18.6 µM]. In addition, the fluorescence, % of fluorescent control in experiment [17] is 0.0464% [at 18.6 µM]; in experiment [18], -0.0186% [at 18.6 µM]; in experiment [12], -0.0109% [at 18.6 µM]; in experiment [14], -0.0362% [at 18.6 µM]. In addition, in experiment [9], the fluorescence, % of fluorescein is -0.143% [at 18.6 µM]. In experiment [10], the activity change is 0.0186% [at 18.6 µM]. Further, in [11], the fluorescence, % of Rose Bengal is 0.0837% [at 18.6 µM].

For `C=Cc1c(C)c2cc3[nH]c(cc4nc(cc5nc(cc1[nH]2)C(C)=C5CCC(=O)O)C(CCC(=O)O)=C4C)c(C)c3C=C`, the Potency entry in experiment [1], in experiment [2], in experiment [3], in experiment [4], in experiment [5] and in experiment [6] was “inactive” throughout. The Potency result in experiment [8], in experiment [18], in experiment [14], in [15] and in experiment [16] was “inactive” throughout. Also, the molecule was called inactive in experiment [7], in [20], in experiment [17], in experiment [10], in experiment [11] and in [13].

The values are drawn from PubChem BioAssay (Tox21).
